Out of some 5,500 compounds screened, about 2,000 (36%) were called active. Another 18% or so got no clear call; they are omitted. Rule as the data show it: active = normalized growth mostly below about 0.91 (no sharp cut-off); inconclusive = no clear call, values can overlap the other calls; inactive = mostly above about 0.92. The list shows a part of the results.
Assay: chemical genetic growth profiling, strain panel (AID 1159580);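 also: tested at 20 µM; growth read once vehicle control cultures reached saturation at 30 °C; 1 = growth at the plate median or of vehicle wells; lower values mean less growth of the strain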
Conditions: S. cerevisiae deletion strains, growth OD
[1] = locus YHR030C, strain SLT2, stronger effect = lower value
[2] = locus YHR079C, strain IRE1, stronger effect = lower value
[3] = locus YJL095W, strain BCK1, stronger effect = lower value
[4] = locus YJR066W, strain TOR1, stronger effect = lower value
[5] = locus YLR113W, strain HOG1, stronger effect = lower value
[6] = locus YNL183C, strain NPR1, stronger effect = lower value
[7] = locus YOR231W, strain MKK1, stronger effect = lower value
[8] = locus YPL256C, strain CLN2, stronger effect = lower value

Measured: normalized growth

O=S(=O)([O][Al])OC[C@H]1O[C@@](COS(=O)(=O)[O][Al])(O[C@H]2O[C@H](COS(=O)(=O)[O][Al])[C@@H](OS(=O)(=O)[O][Al])[C@H](OS(=O)(=O)[O][Al])[C@H]2OS(=O)(=O)[O][Al])[C@@H](OS(=O)(=O)[O][Al])[C@@H]1OS(=O)(=O)[O][Al]
inactive: [1] 0.977 | [2] 0.981 | [3] 0.986 | [4] 0.958 | [5] 0.984 | [6] 0.924 | [7] 0.98 | [8] 0.985

Nc1cc(C(Cl)=C(Cl)Cl)c(S(N)(=O)=O)cc1S(N)(=O)=O
inactive: locus YAL021C, strain ccr4, stronger effect = lower value 0.98 | locus YAL026C, strain drs2, stronger effect = lower value 1 | locus YAL030W, strain snc1, stronger effect = lower value 1.02 | locus YBL061C, strain skt5, stronger effect = lower value 1.01 | locus YBR009C, strain hhf1, stronger effect = lower value 0.992 | locus YBR023C, strain chs3, stronger effect = lower value 0.999 | locus YBR171W, strain sec66, stronger effect = lower value 1.02 | locus YBR231C, strain swc5, stronger effect = lower value 1.04 | locus YBR279W, strain paf1, stronger effect = lower value 1.01 | locus YCL011C, strain gbp2, stronger effect = lower value 0.976 | locus YCL016C, strain dcc1, stronger effect = lower value 0.978 | locus YCL061C, strain MRC1, stronger effect = lower value 1.04 | locus YCL069W, strain vba3, stronger effect = lower value 1.01 | locus YCR088W, strain abp1, stronger effect = lower value 1.01 | locus YDL005C, strain med2, stronger effect = lower value 1.01 | locus YDL040C, strain nat1, stronger effect = lower value 1.01 | locus YDR001C, strain nth1, stronger effect = lower value 1.02 | locus YDR069C, strain doa4, stronger effect = lower value 1.05 | locus YDR137W, strain rgp1, stronger effect = lower value 0.998 | locus YDR159W, strain sac3, stronger effect = lower value 0.957 | locus YDR195W, strain ref2 0.998 | locus YDR297W, strain sur2, stronger effect = lower value 1.01 | locus YDR334W, strain swr1, stronger effect = lower value 1.01 | locus YDR335W, strain msn5, stronger effect = lower value 1.01 | locus YDR392W, strain spt3, stronger effect = lower value 0.978 | locus YEL003W, strain gim4, stronger effect = lower value 1.05 | locus YEL037C, strain rad23, stronger effect = lower value 1 | locus YEL061C, strain CIN8 (second series), stronger effect = lower value 1 | locus YER015W, strain faa2, stronger effect = lower value 1.02 | locus YER016W, strain bim1, stronger effect = lower value 1 | locus YER111C, strain swi4, stronger effect = lower value 1.01 | locus YER155C, strain BEM2 (second series), stronger effect = lower value 1.07 | locus YFR010W, strain ubp6, stronger effect = lower value 1.02 | locus YGL167C, strain pmr1, stronger effect = lower value 1.02 | locus YGL173C, strain kem1, stronger effect = lower value 1.04 | locus YGL227W, strain vid30, stronger effect = lower value 1 | locus YGL240W, strain doc1, stronger effect = lower value 1.04 | locus YGL253W, strain hxk2, stronger effect = lower value 1.01 | locus YHR013C, strain ard1, stronger effect = lower value 1.03 | locus YHR027C, strain rpn1, stronger effect = lower value 1.02 | [1] 0.977 | [2] 0.967 | locus YHR142W, strain chs7, stronger effect = lower value 1.02 | locus YJL092W, strain hpr5, stronger effect = lower value 1.02 | locus YJL095W, strain BCK1 (second series), stronger effect = lower value 0.997 | [3] 1.01 | locus YJL115W, strain asf1, stronger effect = lower value 1 | locus YJL129C, strain trk1, stronger effect = lower value 1.02 | locus YJL154C, strain vps35, stronger effect = lower value 0.999 | locus YJL164C, strain tpk1, stronger effect = lower value 0.995 | locus YJL166W, strain qcr8, stronger effect = lower value 1.06 | [4] 0.95 | locus YKL160W, strain elf1, stronger effect = lower value 1.02 | locus YKR026C, strain gcn3, stronger effect = lower value 1.01 | locus YKR091W, strain srl3, stronger effect = lower value 0.992 | locus YLL001W, strain dnm1, stronger effect = lower value 1.04 | locus YLL026W, stronger effect = lower value 1.02 | locus YLL041C, strain sdh2, stronger effect = lower value 1.01 | locus YLR027C, strain aat2, stronger effect = lower value 1.02 | [5] 1 | locus YLR221C, strain rsa3, stronger effect = lower value 0.981 | locus YLR258W, strain gsy2, stronger effect = lower value 0.991 | locus YLR262C, strain YPT6 (second series), stronger effect = lower value 1.06 | locus YLR320W, strain mms22, stronger effect = lower value 0.993 | locus YLR342W, strain FKS1, stronger effect = lower value 1.04 | locus YLR357W, strain rsc2, stronger effect = lower value 1.04 | locus YLR370C, strain arc18, stronger effect = lower value 1 | locus YLR384C, strain iki3, stronger effect = lower value 1.01 | locus YML120C, strain ndi1, stronger effect = lower value 1.03 | locus YMR058W, strain fet3, stronger effect = lower value 1.02 | locus YMR125W, strain sto1, stronger effect = lower value 0.972 | locus YMR129W, stronger effect = lower value 0.998 | locus YMR205C, strain PFK2, stronger effect = lower value 1.03 | locus YMR231W, strain pep5, stronger effect = lower value 1.01 | locus YNL071W, strain lat1, stronger effect = lower value 0.991 | [6] 0.962 | locus YNL209W, strain ssb2, stronger effect = lower value 0.994 | locus YNL248C, strain rpa49, stronger effect = lower value 0.995 | locus YNL322C, strain KRE1 (second series), stronger effect = lower value 1.01 | locus YNR049C, strain mso1, stronger effect = lower value 1 | locus YOR001W, strain rrp6, stronger effect = lower value 1.02 | locus YOR070C, strain gyp1, stronger effect = lower value 1 | locus YOR080W, strain dia2, stronger effect = lower value 1.02 | locus YOR083W, strain WHI5, stronger effect = lower value 1.01 | locus YOR106W, strain vam3, stronger effect = lower value 1.04 | [7] 0.986 | locus YOR265W, strain rbl2, stronger effect = lower value 1.01 | locus YOR270C, strain vph1, stronger effect = lower value 1.05 | locus YOR290C, strain snf2, stronger effect = lower value 0.964 | locus YPL051W, strain arl3, stronger effect = lower value 1.04 | locus YPL078C, strain atp4, stronger effect = lower value 1.06 | locus YPL106C, strain sse1, stronger effect = lower value 0.997 | locus YPL240C, strain hsp82, stronger effect = lower value 1 | [8] 0.964
